Test system: VDR homodimer (NR concentration 270 nM)
Assay: PBM binding z-score (relative to random genomic background probes); higher = stronger binding; sequences stand for … in GC…GCGATTGACAGCGTAGAATGAAGG
Summary of the method: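 Binding z-scores take random background probes as their reference. They come from custom Agilent 4×180K protein-binding microarrays incubated 1 h with ligand-free nuclear receptor dimers, with antibodies against each partner (one per run) detecting binding. Scanned fluorescence was regression-normalized.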

Going from ATCGAAAGGTCGTGTGGTGAGTATACAGAAAGGC to CGTCCAAGGTCATCGGAGGTCAGTGAAGACAGAT, the PBM binding z-score rises from 2.03 to 5.07.

First: CCATACAGGTGAGAAGGTAACTCAGCCTCGATTA
Second: ATCGAAAGGTCGACGAGGTGAGTCTACACCGTTT
The PBM binding z-score of the first is lower: -0.195 for the first, 0.956 for the second.

Going from CCTCGAAGGACAGAAGGTCAGAGCTGTCCGCTTT to CCTATTAGTTGACCGTAAGGGCAACCGAAGCTCG, the PBM binding z-score rises from 0.121 to 1.06.

Compared with TAGCCTAGGTCATGCAGGGGCCAGTATAGAAAGC, CCTACTCGGCCATTCAGAGGTCATTGATCATATG is higher in PBM binding z-score: 0.435 for the first, 4.02 for the second.

Compared with CCTCGGAGGACAGAAGGTCAGAGCTGTCCGCTTT, GCGACTGGTGCAAAGCAGGTTACCATAAGGTTGG is lower in PBM binding z-score: -0.131 for the first, -0.448 for the second.

Going from CGTCCAAGGTCAGAGAGGTCAATGAATGCCGAGT to CCTATTAGTTGACCATAAGGGCTACCGAAGCTCG, the PBM binding z-score falls from 6.88 to 0.787.

Compared with CAAACTAGGGCACAGAGGTCAAAGTCCGTGCGTA, TAGCCCAGGTCATGCGGGCCAGTATAGTGTCGGC is lower in PBM binding z-score: 5.23 for the first, 1.49 for the second.

Compared with CCGAGTTGGTTATGGGGCATTCAGGCAACGGTGA, GCTACAGGGTCAAGGCCAGAGTACGCGTATTGAT is higher in PBM binding z-score: 0.996 for the first, 2.4 for the second.

Compared with CCTACTGGGCCATCATGTCATTGATATCAACGTT, TCATATAGGTAAGACAGGTGAAAGTCGGCATCTA is higher in PBM binding z-score: -0.253 for the first, 0.18 for the second.

First: CCTAGTTGGTGAAGGTCACACACGCTATAGGTAC
Second: ATCTCTAGGTAAACATAGTTCAGTGAATGCAAAT
The PBM binding z-score of the first is higher: 2.3 for the first, 0.447 for the second.

First: TCATATAGGTAATTCAGGTGAAAGTCGGCATCTA
Second: CCTAGCTGGCCAGGGTCACTCAAGCATTTCGCTT
The PBM binding z-score of the first is lower: 0.399 for the first, 0.994 for the second.

Going from TCATATAGGTAGAGGTGAAAGTCGAACGATATGA to TCGAGTAGGTTAGGAGCATTCAGAATGGCGTCGA, the PBM binding z-score falls from 0.0889 to -0.161.

Compared with ACTTACGGGGCAACGAGGTTATAGCACGCGTATA, AGAATGAGGTTATTAAGATCTGGGAATTGCGGTC is lower in PBM binding z-score: 1.72 for the first, 0.954 for the second.

First: CCTGCTAGGCCAATGGTCAGCTAAAGCAGCTCGC
Second: CGTCCAAGGTCAAAGGAGGTCAGTGAAGACAGAT
The PBM binding z-score of the first is lower: -0.962 for the first, 4.01 for the second.

First: CGAACTAGGTCAGAACAGGACAGTGAGGGATGAT
Second: TCATATAGGTAAGGGTGAAAGTCGAACGATATGA
The PBM binding z-score of the first is higher: -0.141 for the first, -0.201 for the second.

First: CAAACTAGGTTACGAAAGGTCAAAGTCGAATGAC
Second: TCTAATAGTTGAAGGGCAACCGACGAGTCCGTTT
The PBM binding z-score of the first is higher: 2.58 for the first, 1.41 for the second.

Compared with GCTGCTAGGTCAGGTAGGTCAGCTAACGGGTACG, CCTTACGGGTCACTTCAGGTTATAGCATCGGAGT is higher in PBM binding z-score: 0.966 for the first, 1.71 for the second.

Compared with CCGACTGGGGCAAAGGTTACCATACTCAGTACGA, GATACAGGGTTAGCTAGAGGCCAGAGTATGGAAA is higher in PBM binding z-score: -0.204 for the first, 0.162 for the second.

Compared with GCGACTGGGGCAAAGCAGGTTACCTTAAGGTTGG, GCGACTGGGGCATCAGCAGGTTACCATCACTTAA is lower in PBM binding z-score: -0.116 for the first, -0.183 for the second.

First: AGAATGAGGTTATTAGGATCAGGGAATTGCGGTC
Second: ATACCATGGTGATCGTGAGGTCGTTGATACTAAC
The PBM binding z-score of the first is lower: 1.87 for the first, 2.87 for the second.
